Measurements as given in PubChem BioAssay (NCATS).
Values joined by “and” are separate entries in the source; they are usually repeats but may differ in a detail not shown here. Equal values may be shown once. Inconclusive results are not listed. Active and inactive are the calls of the source. The call rests on the fitted dose curve; in most records, active means well fitted inhibition curve with a large enough effect; inconclusive means small, poorly fitted or top-dose-only effect; inactive means flat fitted curve, though single readings scatter.

Columns and labels:
HEK293 = assay: Cytotoxic Profiling of Annotated Libraries Using Quantitative High-Throughput Screening (AID 1296008); settings: Five cell lines viability, CellTiter-Glo ATP luminescence, 48-72 h; max response: hits give low values; further: potency means the concentration at half of the fitted maximal effect
Outline: (§1)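 Cells exposed to compounds for 48 or 72 hr at 37 degrees Celsius. Viability read as ATP-coupled luminescence with CellTiter-Glo after 10 min at room temperature.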

HaCat [1] = assay: as above; settings: Five cell lines viability, CellTiter-Glo ATP luminescence, 48-72 h; max response: hits give low values
Outline: as §1

KB-3-1 = assay: as above; settings: Five cell lines viability, CellTiter-Glo ATP luminescence, 48-72 h; max response: hits give low values
Outline: as §1

NIH3T3 = assay: as above; settings: Five cell lines viability, CellTiter-Glo ATP luminescence, 48-72 h; max response: hits give low values
Outline: as §1

HACAT [2] = assay: qHTS assay to identify novel small-molecules to repurpose for Merkel cell carcinoma treatment (AID 1296009); settings: MCC and control cell lines, CellTiter-Glo viability, 72 h; at 44.8 µM (top of the series) unless noted
Outline: (§2)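 CellTiter-Glo luminescence after 72 hr compound exposure at 37 degree celsius gave cell viability. Libraries NPC and MIPE were run as 8- and 11-point dose responses; RLUs normalized to DMSO (negative) and no-cell (cytotoxicity) controls.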

HEK293T = assay: as above; settings: MCC and control cell lines, CellTiter-Glo viability, 72 h; at 44.8 µM (top of the series) unless noted
Outline: as §2

MCC-13 = assay: as above; settings: MCC and control cell lines, CellTiter-Glo viability, 72 h; series mostly up to 46 µM
Outline: as §2

MCC-26 = assay: as above; settings: MCC and control cell lines, CellTiter-Glo viability, 72 h; series mostly up to 46 µM
Outline: as §2

MKL-1 = assay: as above; settings: MCC and control cell lines, CellTiter-Glo viability, 72 h; series mostly up to 46 µM
Outline: as §2

MKL-2 = assay: as above; settings: MCC and control cell lines, CellTiter-Glo viability, 72 h; series mostly up to 46 µM
Outline: as §2
Further: nearly all actives have a fitted effect of over 60% in size.
On the % scale 0 is the no-effect control and ±100 the full control effect.

O=C(O)/C=C(\CC(=O)O)C(=O)O
inactive: outcome (HEK293) | outcome (HaCat [1]) | max response (KB-3-1) -12.2% | outcome (NIH3T3) | outcome (HACAT [2]) | outcome (HEK293T) | Potency (MCC-13) | Potency (MCC-26) | Potency (MKL-1) | Potency (MKL-2)

CN1C(=O)CC(C)(c2ccccc2)C1=O (stereo not drawn)
inactive: max response (HEK293) 1.84% | outcome (HaCat [1]) | max response (KB-3-1) -1.96% | outcome (NIH3T3) | outcome (HACAT [2]) | Potency (MCC-13) | Potency (MCC-26) | Potency (MKL-1) | Potency (MKL-2)

O=C(OCC(COC(=O)c1cccnc1)(COC(=O)c1cccnc1)COC(=O)c1cccnc1)c1cccnc1
inactive: max response (HEK293) -3.93% | outcome (HaCat [1]) | max response (KB-3-1) -20.2% | outcome (NIH3T3) | outcome (HACAT [2]) | Potency (MCC-13) | Potency (MCC-26) | Potency (MKL-1) | Potency (MKL-2)

CCN1CCN(C(=O)N[C@@H](C(=O)N[C@@H]2C(=O)N3[C@@H]2SC(C)(C)[C@H]3C(=O)O)c2ccccc2)C(=O)C1=O
inactive: max response (HEK293) -1.44% | outcome (HaCat [1]) | max response (KB-3-1) -9.16% | max response (NIH3T3) 2.03% | outcome (HACAT [2]) | Potency (MCC-13) | Potency (MCC-26) | Potency (MKL-1) | Potency (MKL-2)

Cc1ncc(CO)c(CO)c1O
inactive: max response (HEK293) 4.28% | outcome (HaCat [1]) | max response (KB-3-1) -24.2% | max response (NIH3T3) -3.24% | outcome (HACAT [2]) | Potency (MCC-13) | Potency (MCC-26) | Potency (MKL-1) | Potency (MKL-2)

CC(=O)N[C@@H](CCC(N)=O)C(=O)O
inactive: outcome (HEK293) | outcome (HaCat [1]) | max response (KB-3-1) -6.88% | max response (NIH3T3) -1.83% | outcome (HACAT [2]) | outcome (HEK293T) | Potency (MCC-13) | Potency (MCC-26) | Potency (MKL-1) | Potency (MKL-2)

O=C(O)[C@H](O)[C@@H](O)[C@H](O[C@@H]1O[C@H](CO)[C@H](O)[C@H](O)[C@H]1O)[C@H](O)CO
inactive: outcome (HEK293) | outcome (HaCat [1]) | max response (KB-3-1) -11.9% | max response (NIH3T3) -0.868% | outcome (HACAT [2]) | outcome (HEK293T) | Potency (MCC-13) | Potency (MCC-26) | Potency (MKL-1) | Potency (MKL-2)

Cc1cccc(C)c1NC(=O)c1cc(S(N)(=O)=O)c(Cl)cc1O
inactive: outcome (HEK293) | outcome (HaCat [1]) | max response (KB-3-1) -20.9% | max response (NIH3T3) -1.69% | outcome (HACAT [2]) | outcome (HEK293T) | Potency (MCC-13) | Potency (MCC-26) | Potency (MKL-1) | Potency (MKL-2)

O=C(Oc1ccccc1)c1cccc(C(=O)Oc2ccccc2)c1
inactive: max response (HEK293) 3.23% | outcome (HaCat [1]) | max response (KB-3-1) -6.63% | max response (NIH3T3) -5.12% | outcome (HACAT [2]) inactive [at 92 µM] | Potency (MCC-13) | Potency (MCC-26) | Potency (MKL-1) | Potency (MKL-2)

Oc1ccccc1
inactive: max response (HEK293) -1.05% | outcome (HaCat [1]) | max response (KB-3-1) -6.38% | max response (NIH3T3) 3.74% | outcome (HACAT [2]) | Potency (MCC-13) | Potency (MCC-26) | Potency (MKL-1) | Potency (MKL-2)

CC(=O)[C@H]1CC[C@H]2[C@@H]3C=CC4=CC(=O)CC[C@@]4(C)[C@@H]3CC[C@]12C
inactive: max response (HEK293) -2.74% | max response (HaCat [1]) -26.7% | outcome (HaCat [1]) | max response (KB-3-1) -2.29% | max response (NIH3T3) -20.6% and 1.55% | outcome (HACAT [2]) | Potency (MCC-13) | Potency (MCC-26) | Potency (MKL-1) | Potency (MKL-2)

CC(C)(C)C(=O)OCOC(=O)C1N2C(=O)CC2S(=O)(=O)C1(C)C (stereo not drawn)
inactive: outcome (HEK293) | outcome (HaCat [1]) | max response (KB-3-1) -11.8% | max response (NIH3T3) 2.05% | outcome (HACAT [2]) | outcome (HEK293T) | Potency (MCC-13) | Potency (MCC-26) | Potency (MKL-1) | Potency (MKL-2)

CC(=O)Nc1ccc(S(=O)(=O)Nc2cc(C)on2)cc1
inactive: max response (HEK293) 4.22% | outcome (HaCat [1]) | max response (KB-3-1) -4.05% | outcome (NIH3T3) | outcome (HACAT [2]) | Potency (MCC-13) | Potency (MCC-26) | Potency (MKL-1) | Potency (MKL-2)

CO/N=C(/C(=O)N[C@@H]1C(=O)N2C(C(=O)OCOC(=O)C(C)(C)C)=C(C)CS[C@H]12)c1csc(N)n1
inactive: max response (HEK293) 4.75% | outcome (HaCat [1]) | max response (KB-3-1) -4.57% | max response (NIH3T3) 0.923% | outcome (HACAT [2]) | Potency (MCC-13) | Potency (MCC-26) | Potency (MKL-1)

O=C(Oc1ccccc1)c1ccccc1O
inactive: outcome (HEK293) | outcome (HaCat [1]) | max response (KB-3-1) -0.601% | max response (NIH3T3) 3.3% | outcome (HACAT [2]) | outcome (HEK293T) | Potency (MCC-13) | Potency (MCC-26) | Potency (MKL-1) | Potency (MKL-2)

C=CCOc1cc(Cl)ccc1C(=O)NCCN(CC)CC
inactive: max response (HEK293) -33.1% | outcome (HaCat [1]) | max response (KB-3-1) 6.3% | max response (NIH3T3) 1.31% | outcome (HACAT [2]) | Potency (MCC-13) | Potency (MKL-1) | Potency (MKL-2)

CCCCCOc1ccc(C2SC(=O)NC2=O)cc1OCC (stereo not drawn)
inactive: max response (HEK293) 3.99% | outcome (HaCat [1]) | outcome (KB-3-1) | outcome (NIH3T3) | outcome (HACAT [2]) | Potency (MCC-13) | Potency (MCC-26) | Potency (MKL-1) | Potency (MKL-2)

CC(C)N(CCC(=O)c1ccc2ccccc2c1)Cc1ccccc1
inactive: max response (HEK293) -116% | outcome (HaCat [1]) inactive; activator | max response (KB-3-1) -5.46% | outcome (HACAT [2]) inactive; activator
active: Potency (NIH3T3) 10.3 µM
